System: Vero E6 infected with SARS-CoV-2
Assay: inhibition of SARS-CoV-2 cytopathic effect; higher = more antiviral protection, active = above 15
Details: 48 h

Measured: inhibition of SARS-CoV-2 cytopathic effect

Oc1cccc(O)c1 [resorcinol]
inactive: 1 nM -6.66% | 8.33 nM -5.24% | 100 nM -4.73% | 833.33 nM -2.6% | 10000 nM -2.66%

N#Cc1ccc(C(c2ccc(C#N)cc2)n2cncn2)cc1 [letrozole]
inactive: 1 nM -1.89% | 8.33 nM 4.26% | 100 nM 0.11% | 833.33 nM -2.14% | 10000 nM -1.61%

COc1cccc(Nc2ncnn3ccc(CN4CC[C@@H](N)[C@H](O)C4)c23)c1
inactive: 1 nM -0.26% | 8.33 nM 0.1% | 100 nM -6.81% | 833.33 nM -16.4% | 10000 nM -22.6%

CCOC(=O)CNC(=O)[C@@H]1CCCN1C(=O)Cc1ccccc1
inactive: 1 nM 0.67% | 8.33 nM -0.95% | 100 nM 3.29% | 833.33 nM 2.08% | 10000 nM 1.46%

c1ccc2c(c1)CCCC2C1=NCCN1 (stereo not given) [tetrahydrozoline]
inactive: 1 nM 0.31% | 8.33 nM -1.09% | 100 nM 2.06% | 833.33 nM 1.39% | 10000 nM 0.27%

COc1ccc(OC)c2c(=S)c3ccccc3[nH]c12
inactive: 1 nM 2.65% | 8.33 nM 4.64% | 100 nM 1.38% | 833.33 nM 1.44% | 10000 nM 2.75%

O=c1[nH]c(=O)n([C@H]2C[C@H](O)[C@@H](CO)O2)cc1Br [broxuridine]
inactive: 1 nM 1.7% | 8.33 nM 1.06% | 100 nM 1.08% | 833.33 nM 3.59% | 10000 nM 0.04%

O=C1OC(CN2CCOCC2)CN1/N=C/c1ccc([N+](=O)[O-])o1 (stereo not given) [furaltadone]
inactive: 1 nM -10.1% | 8.33 nM -5.96% | 100 nM -8.17% | 833.33 nM -6.67% | 10000 nM -6.1%

NCC(CC(=O)O)c1ccccc1 (stereo not given) [fenigam]
inactive: 1 nM -0.57% | 8.33 nM 0.98% | 100 nM 0.48% | 833.33 nM -0.72% | 10000 nM 1.87%

Clc1cccc(/C=N/N=C/c2cccc(Cl)c2)c1 [3,3'-dichlorobenzaldazine]
inactive: 1 nM 2.78% | 8.33 nM 1.74% | 100 nM 1.33% | 833.33 nM 1.92% | 10000 nM 1.46%

CCOc1ccccc1C(=O)O [2-ethoxybenzoic-acid]
inactive: 1 nM 2.67% | 8.33 nM 3.72% | 100 nM 4.26% | 833.33 nM 0.66% | 10000 nM -0.66%

Cc1nn(C)c2nc(NNC(=O)Nc3cc(Cl)nc(Cl)c3)cc(C(C)C)c12
inactive: 1 nM -4.74% | 8.33 nM -3.45% | 100 nM -2.8% | 833.33 nM -1.22% | 10000 nM 1.05%

O=C([O-])CN1CCN(CC(=O)[O-])CCN([C@H](CO)[C@H](O)CO)CCN(CC(=O)[O-])CC1.[Gd+3] (racemic) [gadobutrol]
inactive: 1 nM -1.29% | 8.33 nM 1.41% | 100 nM 0.03% | 833.33 nM 0.17% | 10000 nM 2.16%

CCn1c(O)nnc1-c1ccc(Cl)cc1 [5-(4chlorophenyl)-4-ethyl-2,4-dihydro-3H-1,2,4-triazol-3-one]
inactive: 1 nM -1.14% | 8.33 nM -2.31% | 100 nM -1.83% | 833.33 nM 0.79% | 10000 nM 0.03%

C=C(C)[C@@H]1[C@H]2OC(=O)[C@@H]1[C@]1(O)C[C@H]3O[C@]34C(=O)O[C@H]2[C@]14C [picrotoxinin]
inactive: 1 nM -2.53% | 8.33 nM -1.67% | 100 nM -2.12% | 833.33 nM -3.39% | 10000 nM -2.53%

CC(=O)S[C@@H]1CC2=CC(=O)CC[C@]2(C)[C@H]2CC[C@@]3(C)[C@@H](CC[C@@]34CCC(=O)O4)[C@H]12 [spironolactone]
inactive: 1 nM -0.66% | 8.33 nM -0.55% | 100 nM -0.37% | 833.33 nM 3.98% | 10000 nM 6.39%

C[C@@H](Nc1cc(F)cc(F)c1)c1cc(C(=O)N(C)C)cc2c(=O)cc(N3CCOCC3)oc12
inactive: 1 nM -3.44% | 8.33 nM -2.8% | 100 nM -5.04% | 833.33 nM 1.19% | 10000 nM -4.12%

CCCc1nn(C)c2c(=O)[nH]c(-c3cc(S(=O)(=O)N4CCN(C)CC4)ccc3OCC)nc12 [sildenafil]
inactive: 1 nM 2.67% | 8.33 nM 2.01% | 100 nM 0.47% | 833.33 nM 2.04% | 10000 nM -2.29%

CCOc1cc2ncc(C#N)c(Nc3ccc(OCc4cccc(F)c4)c(Cl)c3)c2cc1NC(=O)/C=C/CN(C)C
inactive: 1 nM -1.73% | 8.33 nM -3.51% | 100 nM -7.95% | 833.33 nM -12% | 10000 nM -22%

Cn1c(=O)c(F)c(Nc2ccc(I)cc2F)c2c(=O)n(C[C@@H](O)CO)cnc21
inactive: 1 nM -3.03% | 8.33 nM -6.23% | 100 nM -11% | 833.33 nM -11.6% | 10000 nM -12.3%

CC(C)C(=O)OC[C@H]1O[C@@H](n2ccc(N)nc2=O)[C@](C)(F)[C@@H]1OC(=O)C(C)C [mericitabine]
inactive: 1 nM -0.35% | 8.33 nM -2.22% | 100 nM 2.05% | 833.33 nM -0.85% | 10000 nM 1.88%

CONC(=N)c1ccc(-c2ccc(-c3ccc(C(=N)NOC)cc3)o2)cc1 [pafuramidine]
inactive: 1 nM -0.94% | 8.33 nM 1.16% | 100 nM -0.24% | 833.33 nM 0.72% | 10000 nM 2.7%

CC(=O)N[C@H]1[C@H]([C@H](O)[C@H](O)CO)OC(O)(C(=O)O)C[C@@H]1O (mixture of isomers) [aceneuramic-acid]
inactive: 1 nM -6.31% | 8.33 nM 1.91% | 100 nM -1.39% | 833.33 nM -2.36% | 10000 nM -0.15%

C=C(c1ccc(C(=O)O)cc1)c1cc2c(cc1C)C(C)(C)CCC2(C)C [bexarotene]
inactive: 1 nM -0.21% | 8.33 nM -0.07% | 100 nM 0.42% | 833.33 nM 0.85% | 10000 nM 0.03%

COc1cc(Oc2ccnc3cc(OC)c(OC)cc23)ccc1NC(=O)NC(C)c1nccs1 (stereo not given)
inactive: 1 nM -1.6% | 8.33 nM 0.95% | 100 nM 1.7% | 833.33 nM 0.48% | 10000 nM -1.8%

CC1=C(/C=C/C(C)=C/C=C/C(C)=C/C(=O)Nc2ccc(O)cc2)C(C)(C)CCC1 [fenretinide]
inactive: 1 nM 2.01% | 8.33 nM 1.04% | 100 nM 0.95% | 833.33 nM -0.67% | 10000 nM 2.45%

CO/N=C(\C(=O)N[C@@H]1C(=O)N2C(C(=O)O)=CCS[C@H]12)c1csc(N)n1 [ceftizoxim]
inactive: 1 nM -1.24% | 8.33 nM -13.2% | 100 nM -0.8% | 833.33 nM 0.85% | 10000 nM 0.82%

COc1ccc(CNC(=O)c2cc(-c3cncc(C)c3)ncc2-c2nccs2)nc1OC
inactive: 1 nM 1.93% | 8.33 nM 4.06% | 100 nM 1.64% | 833.33 nM -9.94% | 10000 nM 3.12%

— the supplement of paper PMC13380429
